These results are taken from PubChem BioAssay AID652017 (The Scripps Research Institute Molecular Screening Center, 2013).

Screen size: about 370,000 compounds; about 3,800 (1%) were called active. Rule as the data show it: active = activation above about 7.8%; inactive = the rest. The entries come from a sample that favours actives as a whole.

A short description of this experiment: SMARCA2 (BRM) function activators, primary screen, cell-based, luminescence, high throughput (AID 652017).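 Also: 0% = vehicle wells and 100% = reference activator wells.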 As to conditions: MG213 cells, MMTV-luciferase reporter, dexamethasone, overnight; at 9.1 µM; stronger effect = higher value.
As for `O=C(Cc1ccc(Br)cc1)NCCN1CCOCC1`, the activation was 5.26% (inactive).
For the molecule `COC(=O)C1=C(C)N(Cc2ccc(F)cc2)C(=S)NC1c1cccc(Cl)c1` (configuration not stated), the activation was -3.14% (inactive).
The result for `CCc1ccc(NC2Nc3cc(C)nn3S2)cc1` (configuration not stated) reads 8.13% (active).
To `COc1ccc(CN(CCN2CCOCC2)C(=O)c2ccc(C)cc2)cc1OC` belongs -0.94% (inactive).
To `O=C(CSc1nnc(-c2ccccn2)n1-c1ccc(Cl)cc1)Nc1ccccc1-c1ccccc1` belongs -4.51% (inactive).
With `Cc1ccc(S(=O)(=O)CC(=O)Nc2c(C)n(C)n(-c3ccccc3)c2=O)cc1`, the activation was -1.75% (inactive).
The result for `O=C(Cc1ccc([N+](=O)[O-])cc1)NCCc1ccc2c(c1)OCO2` reads 4.55% (inactive); that for `Cn1c(SCC(=O)Nc2cccc(NC(=O)c3cccs3)c2)nnc1-c1ccncc1`, 2.18% (inactive); that for `Cc1ccsc1-c1nc(CSCC(=O)NCCN2CCCC2)c(C)o1`, 8.31% (active).
For the molecule `CCC(C(=O)NC(C)(C)C)n1c(-c2ccccc2)nc2ccccc21` (configuration not stated), the activation is -0.72% (inactive).
For `O=C(COc1ccc2c3c(c(=O)oc2c1)CCC3)NC1CCCCC1`, the activation was -1.03% (inactive).
To `CC(=O)c1sc(NC(=O)c2ccc(C)cc2)nc1C` belongs 9.69% (active); to `CC1CCCCC1NC(=O)CCS(=O)(=O)c1ccc2c(c1)NC(=O)CO2` (configuration not stated), -2.77% (inactive); to `COC(=O)Cc1ccc(OC(=O)C2CCN(S(=O)(=O)c3ccc(OC)c(OC)c3)CC2)cc1`, -1.69% (inactive).
The result for `COc1cccc(N(C)C(=O)[C@@H](C)[C@@H](O)c2ccc3ccccc3c2)c1` reads -2.05% (inactive).
To `Cc1ccc(-n2cc3ccc([N+](=O)[O-])cc3n2)cc1` belongs 3.85% (inactive).
For `O=C(Nc1ccc2c(c1)[C@@H]1C[C@@H](CC(=O)N3CCCCC3)O[C@@H](CO)[C@@H]1O2)NC1CCCCC1`, the activation was -1.84% (inactive).
For the molecule `Cc1cccc(NC(=O)C[C@H]2CC[C@H]3[C@@H](COc4ccc(NC(=O)Nc5ccccc5)cc4C(=O)N3C)O2)c1`, the activation is 2.72% (inactive).
The result for `CCn1c2ccccc2c2cc(NC(=O)CSc3nnc(-c4ccccc4)n3-c3ccc(C)cc3)ccc21` reads -2.83% (inactive).
Regarding `Cc1ccc(S(=O)(=O)NC(C)C(=O)NCc2ccc(Cl)cc2)cc1` (configuration not stated), the activation was 8.48% (active).
To `O=C1NC[C@@H](CCCCN2CCN(CCc3ccc(O)cc3)C(=O)C2=O)N(CC2CCCCC2)C1=O` belongs 0.65% (inactive).
On to `Cc1cc(-c2nc(C)c(-c3nnc(SCC(=O)Nc4ccccc4)n3C)s2)no1`, for which the activation was -1.01% (inactive).
To `CC(c1ccc(N)cc1)c1cn(C)c2ccccc12` (configuration not stated) belongs 2.03% (inactive); to `Cc1cc(C)n2nc(CNS(=O)(=O)c3c(F)c(F)c(F)c(F)c3F)nc2n1`, 9.77% (active).
To `COc1ccccc1N(CC(=O)Nc1ccc(C(F)(F)F)cc1)S(C)(=O)=O` belongs -1.17% (inactive).
For `CCc1ccccc1N1CN(Cc2ccco2)CNC1=S`, the activation is -4.87% (inactive).
Turning to `COc1cccc(OCCOc2cccc(/C=N/n3cnnc3)c2)c1`, the activation was 10.1% (active).
Regarding `O=C(Nc1ccccn1)C1CCN(S(=O)(=O)c2ccc3c(c2)OCCO3)CC1`, the activation is -2.23% (inactive).
To `COc1cc(/C=N/NC(=O)Nc2ccccc2)ccc1OCCOc1ccccc1C` belongs -2.07% (inactive).
Regarding `COC(=O)C(C)n1cnc2c(nnn2-c2ccc(F)cc2)c1=O` (configuration not stated), the activation is 2.24% (inactive).
As for `O=C(Cn1ncc(N2CCCC2)c(Br)c1=O)c1ccc(Cl)cc1`, the activation is 9.66% (active).
The result for `COP(=O)(O)CNC(=O)OCc1ccccc1` reads -0.59% (inactive).
In the case of `CC(=O)C1(C(=O)Nc2nccs2)CC(c2ccccc2C(F)(F)F)=NO1` (configuration not stated), the activation was -1.46% (inactive).
The result for `COC(=O)[C@H](C(C)C)N(CCCc1cn(Cc2ccccc2)nn1)S(=O)(=O)c1ccc(F)cc1Br` reads -0.98% (inactive).
Regarding `CCS(=O)(=O)c1ccc2oc(SCC(=O)N3c4ccccc4CC3C)nc2c1` (configuration not stated), the activation was 0.08% (inactive).
Take `CC(=O)c1ccc(S(=O)(=O)Nc2ccc(C(=O)NCC(c3ccccc3)N(C)C)cc2)cc1` (configuration not stated): the activation was 5.98% (inactive).
To `Cn1nnnc1NCc1ccc(Cl)c(Cl)c1` belongs -0.94% (inactive).
To `COc1cccc(CSc2nnc(-c3cccnc3)n2Cc2ccccc2)c1` belongs -3.94% (inactive).
Consider `O=C(NCC1COc2ccccc2O1)c1ccc(NC(=O)c2cc(F)ccc2F)cc1` (configuration not stated), for which the activation is -5.67% (inactive).
The result for `COc1ccc(OC)c(NC(=O)c2cccc(S(=O)(=O)N3CCN(C(C)=O)CC3)c2)c1` reads -1.12% (inactive); that for `N#Cc1c(/N=C/N2CCCC2)oc(-c2ccccc2)c1-c1ccccc1`, 1.32% (inactive); that for `CCCCn1nnnc1C(c1cc2ccccc2o1)N(C)Cc1ccc(Cl)c(Cl)c1` (configuration not stated), 8.8% (active).
Turning to `COc1ccc(-n2c(COc3ccc(C)cc3)nnc2SCC(=O)Nc2ccc(Oc3ccccc3)cc2)cc1`, the activation is -5.92% (inactive).
To `Cc1cccc(C(=O)N2CCN(S(=O)(=O)N3CCCCC3)CC2)c1` belongs 3.31% (inactive); to `COc1ccc(S(=O)(=O)N(CC(=O)N/N=C/c2ccc(C(=O)O)cc2)Cc2ccccc2)cc1OC`, 0.18% (inactive).
The result for `CCc1ccc[n+](-c2nc([O-])sc2C=O)c1` reads 8% (active); that for `COc1ccc(C(=O)N2CCN(c3ncccn3)CC2)cc1S(=O)(=O)N1CCOCC1`, -2.62% (inactive); that for `COc1ccc(C(=O)CSc2nnc(-c3cnccn3)n2-c2ccc(C)cc2)cc1`, -2.56% (inactive).
For the molecule `COC(=O)C1=CN(Cc2ccc(OC)c(OC)c2)C=C(C(=O)OC)C1c1cccs1`, the activation is -1.26% (inactive).
`Cc1nc2ccc(NC(=O)N3CCC(c4ccccc4)C3)cc2nc1C` (configuration not stated): the activation was -3.22% (inactive).
To `CCN(CC)C(=O)CSc1nnc(-c2ccc(S(=O)(=O)NCc3ccccc3Cl)cc2)o1` belongs -2.52% (inactive); to `COCC1CCN(C(=O)C2CCC(=O)N(Cc3cccc(C(F)(F)F)c3)C2)CC1` (configuration not stated), 13.1% (active); to `COc1ccccc1CN(C)C(=O)c1cc2ccccc2o1`, -0.29% (inactive).
To `CCc1cc(C(c2ccccc2OC)N2CCOCC2)c(NC(=O)c2ccccc2)s1` (configuration not stated) belongs -0.4% (inactive); to `Cc1nn(C(C)C(=O)NCCC2=CCCCC2)c(=O)c2nn(-c3ccccc3)c(C)c12` (configuration not stated), 0.01% (inactive).
As to `Cc1ccccc1C#CC1=CC(=O)CC(C)(C)C1`, the activation is 9.9% (active).
The result for `COc1cccc(C(=O)Nc2nc3ccc(S(C)(=O)=O)cc3s2)c1` reads 8.68% (active); that for `O=S1(=O)c2c(NCc3ccco3)cccc2Oc2ccccc2CN1Cc1cn(Cc2cccc(C(F)(F)F)c2)nn1`, -3.67% (inactive).
The result for `COc1cc(NC(=S)NCc2ccco2)c(OC)cc1Cl` reads 0.64% (inactive); that for `CC(=O)Nc1ccc(OC[C@@H](O)CN2CCC(C(O)(c3ccccc3)c3ccccc3)CC2)cc1`, -1.46% (inactive); that for `CSCCC(C(=O)NC(C)(C)C)n1c(-c2ccccc2)nc2ccccc21` (configuration not stated), -3.19% (inactive).
Turning to `NC(=O)Cc1ccc2sc(-c3ccccc3)nc2c1`, the activation was 2.7% (inactive).
As to `Cc1n[nH]c(=O)nc1N/N=C/c1cccs1`, the activation was 9.22% (active).
Consider `C[C@H]1CCC/C=C/C(=O)c2c(O)cc(O)cc2CC(=O)O1`, for which the activation is 6.88% (inactive).
The result for `Cn1cc(/C=C/C(=O)N2CCCC(C(=O)c3ccc(C(F)(F)F)cc3)C2)cn1` (configuration not stated) reads 9.62% (active); that for `COc1ccc(CCNC(=O)CSc2nc3c([nH]2)c(=O)n(C)c(=O)n3C)cc1`, -2.8% (inactive).
With `COc1ccc(C)cc1N(C)C(=O)c1coc(=O)c2ccccc12`, the activation is -4.4% (inactive).
In the case of `O=C(CSc1nnc(-c2cccc(Cl)c2)n1Cc1ccco1)Nc1ccc(OCc2ccccc2)cc1`, the activation was -5.35% (inactive).
The result for `COc1ccc(NC(=O)c2sccc2SCC#N)cc1` reads 8.69% (active); that for `COC(=O)[C@]12C[C@H](CC(=O)N3CCOCC3)C(=O)N(Cc3ccc(Cl)cc3Cl)C1=C[C@H](C(C)C)O[C@@H]2C1CC1`, -2.82% (inactive).
On to `COc1ccc(C(=O)NC2=NCCS2)c(OC)c1`, for which the activation is 8.02% (active).
With `CCOC(=O)c1c(NC(=S)SC)sc(C(=O)N2CCc3ccccc3C2)c1C`, the activation was -2.6% (inactive).
The result for `O=C(Nc1ccc(Br)cc1)OCCN1C(=O)CCC12CCC(c1ccccc1)CC2` (configuration not stated) reads -0.9% (inactive).
To `Cc1ccc(-c2nnc(SCC(=O)Nc3ccc(Oc4ccccc4)cc3)n2Cc2ccco2)cc1` belongs -4.83% (inactive); to `Cc1ccc(Cn2cc(CN3[C@@H](CC(C)C)COc4ccc(Cl)cc4S3(=O)=O)nn2)cc1`, 0.91% (inactive).
Turning to `COC(=O)c1ccccc1-n1cc(COC(=O)NCCc2ccccc2)nn1`, the activation is -2.76% (inactive).
Turning to `C=CCC(NCCCO)c1cccc(OC)c1OC` (configuration not stated), the activation was 2.11% (inactive).
To `Cc1ccc(NS(=O)(=O)c2ccc(C(C)C)cc2)cc1S(=O)(=O)N1CCOCC1` belongs -0.94% (inactive).
`O=C(CSc1nc2ccccc2n1Cc1ccccc1Cl)N/N=C\c1c[nH]c2ccccc12`: the activation is -4.04% (inactive).
To `Cc1cc(-n2cnc(-c3cn(C)nc3C)n2)no1` belongs 8.03% (active).
To `O=C(O)Cn1c(Cc2ccccc2)nc2ccccc21` belongs -0.68% (inactive); to `COc1cccc(C(=O)NNS(=O)(=O)c2ccc(F)cc2)c1`, -0.53% (inactive).
In the case of `CCOC(=O)C1=C(c2ccccc2)NC(=O)NC1c1cc(OC)c(OC)cc1OC` (configuration not stated), the activation is -1.63% (inactive).
Regarding `COC(=O)[C@@]12CCCCC=C1N(CCc1ccc(Cl)cc1)C(=O)[C@H]2CC(=O)NCc1ccc(OC)c(OC)c1`, the activation is -0.41% (inactive).
The result for `Nc1nc(SCCOc2ccccc2)n[nH]1` reads -0.38% (inactive).
As to `C=CCc1ccc(OCCOc2cccc(/C=N/n3cnnc3)c2)c(OC)c1`, the activation was 2.79% (inactive).
Regarding `O=C(CSc1nc2ccccc2nc1N1CCCCC1)N1CCN(S(=O)(=O)c2cccc([N+](=O)[O-])c2)CC1`, the activation was 5.57% (inactive).
The result for `COc1ccc(C(=O)NCC[N+](C)(C)C)cc1` reads -4.72% (inactive); that for `C=CCN1[C@H](CC(C)C)COc2cccc(N3CCCC3)c2S1(=O)=O`, -1.47% (inactive); that for `CCOC(=O)[C@]12CCCC=C1N(Cc1ccc(OC)cc1)C(=O)[C@@H]2CC(=O)N1CCOCC1`, 1.91% (inactive).
The result for `O=C(C1CCC1)N1CCN(S(=O)(=O)c2ccc([N+](=O)[O-])cc2)CC1` reads 9.83% (active); that for `CC[C@@H](CCC(=O)N(c1ccccc1)c1ccccc1)C1CC1`, -5.25% (inactive).
